Targets with a hit are over-represented here; the source holds about 8,800 in all. About 0.5% of all pairs of compound and target were hits.
Tests used:
Assay in all cases: log2 fold change, soluble protein after heating vs DMSO (PISA); higher = thermal stabilisation; K562 lysate, 10 uM; active = over 0.2 and 3.5 SD of the protein, either way, in both replicates (recomputed)
[1] = compound: NCC(=O)Nc1ccc(-n2nc(C(F)(F)F)cc2-c2ccc3c(ccc4ccccc43)c2)cc1
In short: (§1)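 Log-two fold change in thermal stability relative to solvent controls is reported from duplicates. For each sample, crude K562 extract from dounce-homogenised pellets in PBS pH 7.4 with 1 mM MgCl2, at 1 mg/mL protein, was treated with 10 μM compound for 30 min. Aliquots heated for 3 min across 48°C-58°C were pooled, brought to 0.5% NP-40 at 4°C and cleared at 21,000xg for 90 min. The supernatant was quantified by TMTpro 16plex LC-MS/MS with channel sums equalised.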

vorinostat = compound: O=C(CCCCCCC(=O)Nc1ccccc1)NO [vorinostat]
In short: as §1

silmitasertib = compound: O=C(O)c1ccc2c(c1)nc(Nc1cccc(Cl)c1)c1ccncc12 [silmitasertib]
In short: as §1

[2] = compound: O=C1NC(=O)C(c2cnc3ccccn23)=C1c1cn2c3c(cc(F)cc13)CN(C(=O)N1CCCCC1)CC2
In short: as §1

entospletinib = compound: c1cn2cc(-c3ccc4cn[nH]c4c3)nc(Nc3ccc(N4CCOCC4)cc3)c2n1 [entospletinib]
In short: as §1

Measured: log2 fold change

C19orf54 (UniProt Q5BKX5)
Sequence of UniProt Q5BKX5 (Q5BKX5 whole entry, looked up): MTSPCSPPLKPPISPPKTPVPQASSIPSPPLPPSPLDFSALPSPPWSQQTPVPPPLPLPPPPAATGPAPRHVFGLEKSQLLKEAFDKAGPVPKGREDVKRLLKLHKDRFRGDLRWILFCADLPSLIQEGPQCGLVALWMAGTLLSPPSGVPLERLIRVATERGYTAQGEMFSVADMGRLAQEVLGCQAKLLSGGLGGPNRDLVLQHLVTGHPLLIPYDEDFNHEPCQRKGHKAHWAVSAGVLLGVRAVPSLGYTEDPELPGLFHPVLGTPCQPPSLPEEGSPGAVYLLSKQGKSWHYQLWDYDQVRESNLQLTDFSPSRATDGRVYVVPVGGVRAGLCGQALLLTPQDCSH
active: vorinostat -0.381
inactive: [1] -0.052 | silmitasertib -0.004 | [2] -0.006 | entospletinib 0.009

BET1 (UniProt O15155)
Sequence of UniProt O15155 (O15155 whole entry, looked up): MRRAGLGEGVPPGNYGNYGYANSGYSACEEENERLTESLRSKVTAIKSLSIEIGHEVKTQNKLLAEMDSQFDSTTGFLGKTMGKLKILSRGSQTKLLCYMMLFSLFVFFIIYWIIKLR
inactive: [1] 0.015 | vorinostat -0.042 | silmitasertib -0.008 | [2] -0.01 | entospletinib 0.035

CEBPZOS (UniProt A8MTT3)
inactive: [1] -0.113 | vorinostat 0.082 | silmitasertib -0.004 | [2] -0.025 | entospletinib -0.037

CCNYL1 (UniProt Q8N7R7)
Sequence of UniProt Q8N7R7 (Q8N7R7 whole entry, looked up): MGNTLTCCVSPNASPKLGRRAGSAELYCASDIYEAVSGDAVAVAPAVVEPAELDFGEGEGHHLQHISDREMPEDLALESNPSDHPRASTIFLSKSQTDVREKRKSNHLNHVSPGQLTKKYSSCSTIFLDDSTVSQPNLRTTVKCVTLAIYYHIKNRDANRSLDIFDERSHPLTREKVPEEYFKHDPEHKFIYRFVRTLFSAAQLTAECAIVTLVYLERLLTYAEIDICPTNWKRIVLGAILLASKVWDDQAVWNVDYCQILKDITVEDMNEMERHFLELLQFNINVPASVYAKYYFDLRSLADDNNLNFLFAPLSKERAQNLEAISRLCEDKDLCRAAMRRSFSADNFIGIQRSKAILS
active: vorinostat -0.674
inactive: [1] -0.013 | silmitasertib 0.079 | [2] 0.019 | entospletinib -0.005

ATAD3B (UniProt Q5T9A4)
Sequence of UniProt Q5T9A4 (Q5T9A4 whole entry, looked up): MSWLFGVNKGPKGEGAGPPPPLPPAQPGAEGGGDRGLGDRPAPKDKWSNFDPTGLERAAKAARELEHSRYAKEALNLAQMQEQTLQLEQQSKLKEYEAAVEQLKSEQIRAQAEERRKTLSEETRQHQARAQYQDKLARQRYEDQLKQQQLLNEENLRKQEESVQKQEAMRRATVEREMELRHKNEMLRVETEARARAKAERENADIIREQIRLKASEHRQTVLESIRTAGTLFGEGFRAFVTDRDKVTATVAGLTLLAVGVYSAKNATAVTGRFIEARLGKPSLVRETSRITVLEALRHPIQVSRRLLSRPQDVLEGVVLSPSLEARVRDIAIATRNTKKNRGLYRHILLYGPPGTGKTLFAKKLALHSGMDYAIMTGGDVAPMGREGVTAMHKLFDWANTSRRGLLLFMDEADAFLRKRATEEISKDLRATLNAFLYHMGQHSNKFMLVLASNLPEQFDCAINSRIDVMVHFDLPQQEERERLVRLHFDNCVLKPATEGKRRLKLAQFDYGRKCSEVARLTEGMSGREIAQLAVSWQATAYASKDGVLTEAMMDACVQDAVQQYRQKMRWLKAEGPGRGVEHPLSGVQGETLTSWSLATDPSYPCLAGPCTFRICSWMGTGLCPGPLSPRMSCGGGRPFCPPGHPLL
inactive: [1] -0.128 | vorinostat 0.132 | silmitasertib 0.015 | [2] -0.057 | entospletinib 0.012

C2CD5 isoform 3 (UniProt Q86YS7)
Sequence of UniProt Q86YS7 (Q86YS7 whole entry, looked up): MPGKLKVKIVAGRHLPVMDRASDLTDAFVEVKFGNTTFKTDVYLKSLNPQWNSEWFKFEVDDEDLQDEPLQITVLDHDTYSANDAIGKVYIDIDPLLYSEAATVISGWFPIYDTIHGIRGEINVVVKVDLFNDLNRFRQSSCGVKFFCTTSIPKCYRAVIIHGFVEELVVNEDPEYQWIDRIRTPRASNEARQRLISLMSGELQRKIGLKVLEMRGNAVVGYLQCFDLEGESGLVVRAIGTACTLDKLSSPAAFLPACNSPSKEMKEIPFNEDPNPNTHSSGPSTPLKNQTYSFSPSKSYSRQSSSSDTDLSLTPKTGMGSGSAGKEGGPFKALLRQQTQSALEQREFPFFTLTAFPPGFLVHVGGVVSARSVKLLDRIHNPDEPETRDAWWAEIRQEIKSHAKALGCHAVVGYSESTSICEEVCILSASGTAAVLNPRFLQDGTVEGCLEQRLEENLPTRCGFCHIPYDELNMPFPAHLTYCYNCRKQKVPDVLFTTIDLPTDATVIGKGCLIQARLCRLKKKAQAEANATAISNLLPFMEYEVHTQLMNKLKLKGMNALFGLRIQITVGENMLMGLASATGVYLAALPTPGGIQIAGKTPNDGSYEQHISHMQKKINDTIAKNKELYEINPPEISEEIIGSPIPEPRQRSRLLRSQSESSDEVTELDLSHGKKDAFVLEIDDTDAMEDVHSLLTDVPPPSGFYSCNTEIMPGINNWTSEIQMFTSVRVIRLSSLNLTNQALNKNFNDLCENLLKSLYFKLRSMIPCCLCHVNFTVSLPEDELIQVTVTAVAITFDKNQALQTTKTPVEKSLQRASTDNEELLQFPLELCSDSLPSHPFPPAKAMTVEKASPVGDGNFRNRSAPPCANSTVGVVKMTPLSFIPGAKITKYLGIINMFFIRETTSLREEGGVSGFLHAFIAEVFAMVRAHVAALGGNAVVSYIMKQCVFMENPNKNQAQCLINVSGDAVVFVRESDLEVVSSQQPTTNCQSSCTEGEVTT
inactive: [1] 0.01 | vorinostat 0.086 | silmitasertib -0.059 | [2] 0.049 | entospletinib 0.009

CCDC22 (UniProt O60826)
active: vorinostat -0.222
inactive: [1] 0.056 | silmitasertib 0.022 | [2] 0.014 | entospletinib -0.021

CHD3 isoform 3 (UniProt Q12873)
Sequence of UniProt Q12873 (Q12873 whole entry, looked up): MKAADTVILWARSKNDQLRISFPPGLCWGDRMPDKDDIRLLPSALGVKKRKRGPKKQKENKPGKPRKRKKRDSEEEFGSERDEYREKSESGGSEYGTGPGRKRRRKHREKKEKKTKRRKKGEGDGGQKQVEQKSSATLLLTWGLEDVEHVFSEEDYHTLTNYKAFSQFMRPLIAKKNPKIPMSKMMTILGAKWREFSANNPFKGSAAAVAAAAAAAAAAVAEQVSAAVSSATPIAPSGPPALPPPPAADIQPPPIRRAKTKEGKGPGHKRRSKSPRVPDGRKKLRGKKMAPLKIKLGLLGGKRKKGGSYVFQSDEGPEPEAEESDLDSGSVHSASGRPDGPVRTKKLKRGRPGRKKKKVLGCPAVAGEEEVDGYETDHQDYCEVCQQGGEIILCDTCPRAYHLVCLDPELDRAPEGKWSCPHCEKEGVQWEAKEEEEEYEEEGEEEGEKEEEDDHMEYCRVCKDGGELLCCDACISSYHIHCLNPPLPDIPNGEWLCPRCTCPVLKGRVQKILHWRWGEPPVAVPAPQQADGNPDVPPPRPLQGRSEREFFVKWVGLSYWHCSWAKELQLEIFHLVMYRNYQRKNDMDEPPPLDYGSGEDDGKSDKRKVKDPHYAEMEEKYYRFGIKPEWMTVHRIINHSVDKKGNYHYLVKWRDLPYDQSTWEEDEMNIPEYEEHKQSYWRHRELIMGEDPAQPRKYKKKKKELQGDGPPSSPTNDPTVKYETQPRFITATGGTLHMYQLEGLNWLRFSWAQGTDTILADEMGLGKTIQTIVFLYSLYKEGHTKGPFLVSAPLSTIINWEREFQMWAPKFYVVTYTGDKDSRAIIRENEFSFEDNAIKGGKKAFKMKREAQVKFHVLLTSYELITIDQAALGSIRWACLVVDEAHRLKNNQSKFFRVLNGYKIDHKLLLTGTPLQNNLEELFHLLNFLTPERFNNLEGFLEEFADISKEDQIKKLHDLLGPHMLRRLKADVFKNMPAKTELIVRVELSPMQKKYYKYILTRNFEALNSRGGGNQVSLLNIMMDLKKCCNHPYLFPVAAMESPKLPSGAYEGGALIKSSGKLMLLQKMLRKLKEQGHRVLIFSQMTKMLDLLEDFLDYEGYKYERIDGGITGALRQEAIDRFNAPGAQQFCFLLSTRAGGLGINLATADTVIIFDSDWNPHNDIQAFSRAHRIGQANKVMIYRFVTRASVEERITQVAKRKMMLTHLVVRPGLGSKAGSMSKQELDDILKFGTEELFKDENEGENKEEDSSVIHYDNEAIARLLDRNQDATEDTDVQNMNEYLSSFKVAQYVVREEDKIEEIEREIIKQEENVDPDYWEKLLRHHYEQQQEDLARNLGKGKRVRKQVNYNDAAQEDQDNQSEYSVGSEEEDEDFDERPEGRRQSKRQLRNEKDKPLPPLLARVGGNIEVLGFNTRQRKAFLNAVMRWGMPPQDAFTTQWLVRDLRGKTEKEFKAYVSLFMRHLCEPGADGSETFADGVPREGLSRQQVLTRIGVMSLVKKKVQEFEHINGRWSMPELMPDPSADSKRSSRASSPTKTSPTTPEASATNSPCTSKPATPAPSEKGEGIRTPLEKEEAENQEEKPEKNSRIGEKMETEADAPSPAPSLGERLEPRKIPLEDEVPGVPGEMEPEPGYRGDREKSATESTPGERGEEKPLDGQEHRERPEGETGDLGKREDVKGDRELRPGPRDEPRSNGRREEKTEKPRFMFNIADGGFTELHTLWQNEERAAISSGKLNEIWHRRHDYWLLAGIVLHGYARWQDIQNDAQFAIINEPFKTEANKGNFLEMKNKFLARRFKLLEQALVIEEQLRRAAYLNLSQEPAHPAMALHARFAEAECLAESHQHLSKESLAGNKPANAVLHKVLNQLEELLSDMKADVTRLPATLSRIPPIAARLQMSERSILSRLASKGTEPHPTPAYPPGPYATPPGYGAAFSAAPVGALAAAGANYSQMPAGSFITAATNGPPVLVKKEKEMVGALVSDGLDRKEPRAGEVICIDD
inactive: [1] 0.022 | silmitasertib 0.032 | [2] -0.004 | entospletinib 0.002
active: vorinostat -0.316

ATE1 isoform 2 (UniProt O95260)
Sequence of UniProt O95260 (O95260 whole entry, looked up): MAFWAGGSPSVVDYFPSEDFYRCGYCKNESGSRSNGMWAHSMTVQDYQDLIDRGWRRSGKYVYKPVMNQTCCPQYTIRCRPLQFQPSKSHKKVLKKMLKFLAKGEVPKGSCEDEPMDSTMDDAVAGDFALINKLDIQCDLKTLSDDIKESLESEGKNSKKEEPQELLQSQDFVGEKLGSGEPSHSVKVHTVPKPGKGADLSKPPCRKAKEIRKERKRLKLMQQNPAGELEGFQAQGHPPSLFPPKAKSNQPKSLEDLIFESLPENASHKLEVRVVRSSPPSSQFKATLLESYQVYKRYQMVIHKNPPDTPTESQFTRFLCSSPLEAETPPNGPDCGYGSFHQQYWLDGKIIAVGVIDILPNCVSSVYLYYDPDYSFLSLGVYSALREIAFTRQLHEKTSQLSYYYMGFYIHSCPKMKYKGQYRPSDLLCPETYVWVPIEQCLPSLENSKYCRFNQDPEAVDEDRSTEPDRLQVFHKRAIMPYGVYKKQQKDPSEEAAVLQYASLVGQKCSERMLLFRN
active: vorinostat -0.444
inactive: [1] -0.068 | silmitasertib 0.041 | [2] -0.01 | entospletinib -0.008
